Data as given in PubChem BioAssay (Tox21).
Results filed as inconclusive are left out. A call without a number means that no potency is given here. Active and inactive are the calls of the source. The call rests on the fitted dose curve.

What was measured:
[1] = biological target: Acetylcholinesterase (Homo sapiens) (UniProt P22303); assay: Acetylcholinesterase (AChE) small molecule antagonists: colormetric cell-based qHTS assay (AID 1347395); further: nearly all actives have a fitted effect of over 30% in size; further: potency means the concentration at half of the fitted maximal effect
Sequence of Acetylcholinesterase (Homo sapiens) (P22303 whole entry, looked up): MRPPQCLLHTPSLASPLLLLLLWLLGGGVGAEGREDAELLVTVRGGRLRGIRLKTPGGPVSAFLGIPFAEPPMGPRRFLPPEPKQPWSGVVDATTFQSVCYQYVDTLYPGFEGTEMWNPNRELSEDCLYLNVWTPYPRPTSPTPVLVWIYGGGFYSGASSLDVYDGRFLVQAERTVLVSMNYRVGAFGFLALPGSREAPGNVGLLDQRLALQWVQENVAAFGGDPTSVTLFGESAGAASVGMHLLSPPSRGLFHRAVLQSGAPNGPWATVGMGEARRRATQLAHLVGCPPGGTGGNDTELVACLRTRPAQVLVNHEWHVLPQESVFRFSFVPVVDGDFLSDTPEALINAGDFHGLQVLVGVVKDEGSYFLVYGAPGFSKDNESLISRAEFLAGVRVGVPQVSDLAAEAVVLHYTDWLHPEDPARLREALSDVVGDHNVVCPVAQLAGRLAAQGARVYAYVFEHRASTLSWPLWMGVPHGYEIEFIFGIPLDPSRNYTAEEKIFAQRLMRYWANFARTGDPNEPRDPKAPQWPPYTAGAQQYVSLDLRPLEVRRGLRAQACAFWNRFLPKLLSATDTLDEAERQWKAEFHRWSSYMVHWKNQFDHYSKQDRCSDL
Outline: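 In this cell-based qHTS, attached SH-SY5Y cells were treated with test chemicals for 30 min, after which acetylthiocholine hydrolysis was followed by DTNB colour development over 90 min at 37 C.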

[2] = biological target: Acetylcholinesterase (Homo sapiens) (UniProt P22303); assay: Acetylcholinesterase (AChE) small molecule antagonists: enzyme-based qHTS assay (AID 1347397); details: Potency: AChE enzyme activity inhibition; outcome: AChE enzyme activity inhibition; further: nearly all actives have a fitted effect of over 55% in size; further: potency means the concentration at half of the fitted maximal effect
Outline: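 Recombinant human AChE (50 mU/mL) preincubated with compound 30 min at room temperature; acetylthiocholine plus DTNB then added, and thiocholine formation read colorimetrically after 10 min at room temperature. DMSO served as vehicle control.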

[3] = biological target: Acetylcholinesterase (Homo sapiens) (UniProt P22303); assay: Acetylcholinesterase (AChE) small molecule antagonists: enzyme-based qHTS assay with human liver microsomes (AID 1347399); details: Potency: qHTS inhibition; outcome: qHTS inhibition; further: nearly all actives have a fitted effect of over 60% in size
Outline: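 Recombinant human AChE (50 mU/mL in the enzyme mix) and human liver microsomes (0.25 mg/mL final) were preincubated with compound and NADPH (0.25 mg/mL final) for 30 min at 37 C. Acetylthiocholine/DTNB was then added; thiocholine was read colorimetrically after 10 min at room temperature.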

[4] = biological target: Acetylcholinesterase (Homo sapiens) (UniProt P22303); assay: Acetylcholinesterase (AChE) small molecule antagonists: fluorescence cell-based qHTS assay (AID 1347398); details: Potency: AChE activity; outcome: AChE activity; further: nearly all actives have a fitted effect of over 50% in size; further: potency means the concentration at half of the fitted maximal effect
Outline: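 SH-SY5Y cells (2000/well), attached overnight, incubated with compound 30 min at 37 C. Acetylthiocholine plus Thiolite Green then added for 40 min at room temperature. Thiocholine fluorescence (Ex/Em 490/520 nm) reports cellular AChE activity.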

Row | Compound | Potency [1] | Potency [2] | Potency [3] | Potency [4]
1 | Cc1ncc([C@@H](CCCCCCc2ccc3c(n2)NCCC3)CC(=O)O)cn1 | 56.4 µM (active) | inactive | inactive | 
2 | CC(=O)[C@]1(O)Cc2c(O)c3c(c(O)c2[C@@H](O[C@H]2C[C@H](N)[C@H](O)[C@H](C)O2)C1)C(=O)c1ccccc1C3=O | 17.4 µM (active) | inactive | inactive | 
3 | COC(C(=O)O)c1ccccc1 (stereo not drawn) | inactive | inactive | inactive | 
4 | Nc1nc(N)nc(-c2cc(Cl)ccc2Cl)n1 | inactive | inactive | inactive | 
5 | CCCCCCCCCCCCCCCCCC[N+](C)(C)C | inactive | 63.5 µM (active) | inactive | 
6 | CCN(CC)CCNC(=O)COc1ccc(OC)cc1 | inactive | inactive | inactive | 
7 | CCC(=O)Oc1ccc2c(c1)CC[C@@H]1[C@@H]2CC[C@@]2(C)[C@H]1C[C@@H](OC(=O)CC)[C@@H]2OC(=O)CC | inactive | inactive | inactive | 
8 | CCN(CC)CCNc1ccc(CO)c2sc3ccccc3c(=O)c12 | inactive | inactive | inactive | 
9 | CC(C)OC(=O)c1cc2c(OCC(O)CNC(C)(C)C)cccc2[nH]1 (stereo not drawn) | inactive | inactive | inactive | 
10 | CC1(COc2ccc(CC3SC(=O)NC3=O)cc2)CCCCC1 (stereo not drawn) | inactive | inactive | inactive | 
11 | CC(=O)CCC1=C(C)CCCC1(C)C | inactive | inactive | inactive | 
12 | CCOC(=O)c1ccccc1C(=C1C=C(Br)C(=O)C(Br)=C1)c1cc(Br)c(O)c(Br)c1 | inactive |  |  | inactive
13 | CCN1CCN(C(=O)N[C@@H](C(=O)N[C@@H]2C(=O)N3C(C(=O)O)=C(CSc4nnnn4C)CS[C@H]23)c2ccc(O)cc2)C(=O)C1=O | inactive | inactive | inactive | 
14 | Oc1c(Cl)cc(Cl)c(Cl)c1Cc1c(O)c(Cl)cc(Cl)c1Cl | inactive |  | inactive | inactive
15 | CC(C)COCC(CN(Cc1ccccc1)c1ccccc1)N1CCCC1 (stereo not drawn) | inactive | inactive | inactive | 
16 | CNCc1ccc(NC(=O)c2c[nH]c3c2C(=O)CCC3)cc1 | 35.6 µM (active) | inactive | inactive | 
17 | CCCC(C(=O)OCCN(CC)CC)(c1ccccc1)c1ccccc1 | inactive | inactive | inactive | 
18 | CCCCCCCC/C=C/CCCCCCCC1=NCCN1CCO | inactive | inactive | inactive | 
19 | CCCCCC/C=C\CCCCCCCC(=O)O | inactive |  | inactive | inactive
20 | CCN(CC)c1ccc2c(-c3ccccc3C(=O)O)c3ccc(=[N+](CC)CC)cc-3oc2c1 | inactive | inactive | inactive | 
21 | c1ccc(C[P+](c2ccccc2)(c2ccccc2)c2ccccc2)cc1 | 71 µM (active) |  | inactive | 12.6 µM (active)
22 | Cc1cccc(C)c1NC(=O)c1cc(S(N)(=O)=O)c(Cl)cc1O | inactive | inactive | inactive | 
23 | O=C1NCCN1CCN1CCC(c2cn(-c3ccc(F)cc3)c3ccc(Cl)cc23)CC1 | inactive |  | inactive | 24.5 µM (active)
